High-throughput results (PubChem)
sdo1 growth = sdo1-depleted yeast growth rescue; S. cerevisiae sdo1-depleted JHY4D growth rescue, OD600 30 h; stronger effect = higher value; pdr5 snq2 efflux-pump mutant strain; z-score at 10 µM; 0.21% of 140,000 active; AID 817;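 active = z-score above 3 at both the 24 hr and the 30 hr optical density reads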
MRP1 act = activates MRP-1; H69AR cells + doxorubicin, viability rescue, CellTiter-Glo; viability increase, % at 10 µM; 0.61% of 140,000 active;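 active = viability gain under doxorubicin at or above a set limit, the compound median plus 3 SD, cut at about 4.7% in these data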;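 note: MRP-1 overexpressing cells given doxorubicin 25 µM after compound pretreatment; 18-22 h compound pretreatment then 72 h with doxorubicin before readout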
Candida biofilm = kills Candida albicans biofilms. inhibition, % at 6 µM. C. albicans biofilm + clotrimazole, Alamar Blue. AID 834. 0.14% of 85,000 active;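 active = inhibition above 20%; inactive = inhibition below 20%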;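 note: preformed 24 hr biofilms exposed to compound for 48 hr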
MRP reversal = compounds reversing MRP-mediated drug resistance; H69AR cells + 2 uM doxorubicin, CellTiter-Glo, 72 h; differential viability (reversal), % at 10 µM; 0.04% of 85,000 active;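 active = viability drop by adding the cancer drug above about 55%, with treated viability meeting a 40% cutoff, limit read from the data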;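 note: larger differential means the compound sensitizes cells more to doxorubicin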
Numbers stand for hits. In the library only some 0.98% were active in any assay of this set; here they are far more common.

`O=C1NC(=Nc2ccccc2)SC1Cc1cccc(Cl)c1Cl` (centres undefined) gave sdo1 growth inactive and MRP1 act 5.7.
Screening O=C(c1ccc(COc2ccc(Br)cc2)o1)N1N=C(C(F)F)CC1(O)C(F)F (centres undefined) returned sdo1 growth inactive and MRP1 act 5.5.
Screening CCOc1ccc(OCc2ccc(C(=O)N3N=C(C(F)F)CC3(O)C(F)F)o2)cc1 (centres undefined) returned sdo1 growth inactive and MRP1 act inactive.
For O=C1CC(N2CCCN(C3CC(=O)N(c4ccc(F)cc4)C3=O)CC2)C(=O)N1c1ccc(F)cc1 (centres undefined) the results were sdo1 growth inactive, MRP1 act 8.3, Candida biofilm inactive and MRP reversal inactive.
`Fc1cccc(-c2cc3nc(-c4ccccc4)cc(N4CCC5(CC4)OCCO5)n3n2)c1` gave sdo1 growth inactive, MRP1 act 6.1, Candida biofilm inactive and MRP reversal inactive.
`COc1ccc(/C=C(\C#N)C(=O)OCC(=O)Nc2c(C)cccc2C(C)C)cc1` gave sdo1 growth inactive and MRP1 act inactive.
`COC(=O)c1c(NC(=O)c2nc3ccccc3s2)sc2c1CCN(C(C)=O)C2` gave sdo1 growth inactive, MRP1 act inactive, Candida biofilm inactive and MRP reversal inactive.
For COc1ccc(Cl)cc1C(=O)Nc1ccc2c(c1)OCO2 the results were sdo1 growth inactive, MRP1 act 15, Candida biofilm inactive and MRP reversal inactive.
CCN(CC)CCNC(=O)C(=O)NCC1OCCN1S(=O)(=O)c1ccc([N+](=O)[O-])cc1 (centres undefined) was read as sdo1 growth inactive and MRP1 act inactive.
O=C(NCc1nnc2c3ccccc3c(-c3ccccc3)nn12)c1ccccc1Cl was read as sdo1 growth inactive and MRP1 act inactive.
For CCOc1ccccc1N(CC(=O)O)S(=O)(=O)c1ccccc1 the results were sdo1 growth inactive, MRP1 act 4.8 and MRP reversal inactive.
COC(=O)c1sc(NC(=S)NC(=O)c2ccccc2)nc1C was read as sdo1 growth inactive and MRP1 act inactive.
Cc1cccc(C)c1NC(=S)N1CCC(N(C)CC2CCCO2)CC1 (centres undefined) was read as sdo1 growth inactive, MRP1 act inactive, Candida biofilm inactive and MRP reversal inactive.
For Cc1cc(C)c(S(=O)(=O)NCC23C=CC(O2)C2C(=O)N(c4ccccc4)C(=O)C23)c(C)c1 (centres undefined) the results were sdo1 growth inactive and MRP1 act inactive.
`NC(=O)COc1ccc(=O)n(-c2ccccc2)n1` gave sdo1 growth inactive, MRP1 act inactive, Candida biofilm inactive and MRP reversal inactive.
`C=CCn1c(=O)c2c(C)c(C)sc2n2c(Nc3ccc(OC)cc3)nnc12` gave sdo1 growth inactive, MRP1 act 7.7, Candida biofilm inactive and MRP reversal inactive.
`O=C(O)c1cccc(NC(=O)c2ccc3c(c2)C(=O)N(CC2CCCO2)C3=O)c1` (centres undefined) gave sdo1 growth inactive, MRP1 act inactive, Candida biofilm inactive and MRP reversal inactive.
O=C1CC(N2CCCCC2)C(=O)N1c1ccccc1 (centres undefined) was read as sdo1 growth inactive, MRP1 act inactive, Candida biofilm inactive and MRP reversal inactive.
Screening Cc1nc(NC(=S)NC(=O)c2ccccc2)sc1C(=O)N(C)C returned sdo1 growth inactive and MRP1 act 7.7.
Cc1cccc(-c2cc3nc(C)cc(N4CC(C)CC(C)C4)n3n2)c1 (centres undefined) was read as sdo1 growth inactive, MRP1 act 5.1, Candida biofilm inactive and MRP reversal inactive.
Cc1cccc(-n2ncc3c(N4CC(C)CC(C)C4)ncnc32)c1 (centres undefined) was read as sdo1 growth inactive, MRP1 act 5.3, Candida biofilm inactive and MRP reversal inactive.
`O=C(Nc1ccccc1)c1ccc(S(=O)(=O)NCC2CCCO2)cc1` (centres undefined) gave sdo1 growth inactive, MRP1 act inactive, Candida biofilm inactive and MRP reversal inactive.
Screening Cc1ccccc1CSc1nccn1-c1ccccc1 returned sdo1 growth inactive and MRP1 act inactive.
For Cc1cc(/C=C2\SC(=S)NC2=O)c(C)n1C the results were sdo1 growth inactive and MRP1 act 5.5.
For CN1CCN(c2nc(-c3ccccn3)nc3ccccc23)CC1 the results were sdo1 growth inactive, MRP1 act inactive, Candida biofilm inactive and MRP reversal 68.
For COC(=O)c1cc(OC)c(OC)cc1NC(=S)N1CCCCC1 the results were sdo1 growth inactive, MRP1 act inactive, Candida biofilm inactive and MRP reversal inactive.
For O=C(COc1ccc(Cl)cc1)NCc1nnc2c3ccccc3c(-c3ccccc3)nn12 the results were sdo1 growth inactive and MRP1 act 5.0.
COC(=O)c1ccc2c(=O)n(CCCCCC(=O)O)c(=S)[nH]c2c1 was read as sdo1 growth inactive and MRP1 act inactive.
`C=CCn1c(=NC(=O)c2cc(-c3cccs3)nc3ccccc23)sc2cc(S(N)(=O)=O)ccc21` gave sdo1 growth inactive and MRP1 act inactive.
`O=C(C1CC1)N1CCN(C(c2ccccc2)c2ccccc2)CC1` gave sdo1 growth inactive, MRP1 act inactive, Candida biofilm 41 and MRP reversal inactive.
Screening COc1ccc(N2C(=O)CC(N3CCC(O)(c4ccc(Br)cc4)CC3)C2=O)cc1 (centres undefined) returned sdo1 growth inactive, MRP1 act inactive, Candida biofilm inactive and MRP reversal inactive.
For N=c1c2c(-c3ccccc3)c(-c3ccccc3)n(Cc3ccco3)c2ncn1Cc1ccccc1 the results were sdo1 growth inactive, MRP1 act inactive, Candida biofilm 43 and MRP reversal inactive.
`Cc1ccc(S(=O)(=O)/N=C(\Nc2cc(C)on2)c2ccc(Cl)cc2)cc1` gave sdo1 growth inactive and MRP1 act inactive.
`COc1ccc(NC(=O)C2C(=O)NC3(C)CC2c2ccccc2O3)cc1` (centres undefined) gave sdo1 growth inactive, MRP1 act 4.9, Candida biofilm inactive and MRP reversal inactive.
For CCCCOC(=O)c1ccc(NC(=O)/C=C/c2cccs2)cc1 the results were sdo1 growth inactive and MRP1 act 4.8.
Screening CCCCOC(=O)c1ccc(NC(C)=O)cc1 returned sdo1 growth inactive and MRP1 act inactive.
O=C1CC(N2CCC(O)(c3ccc(Br)cc3)CC2)C(=O)N1c1ccc(Cl)cc1 (centres undefined) was read as sdo1 growth inactive and MRP1 act 6.3.
For CCCCn1nnc(NC(=S)NC(=O)c2cccs2)n1 the results were sdo1 growth inactive and MRP1 act 8.8.
`CC(C)Cc1nc2oc3c(N4CCN(C)CC4)ncnc3c2c2c1CCCC2` gave sdo1 growth inactive, MRP1 act inactive, Candida biofilm inactive and MRP reversal inactive.
For CC1CCc2c(sc3nc(CSc4ncn[nH]4)[nH]c(=O)c23)C1 (centres undefined) the results were sdo1 growth inactive and MRP1 act 18.
Screening CCN(C(=S)Nc1cc(S(=O)(=O)N2CCOCC2)ccc1Cl)c1cccc2ccccc12 returned sdo1 growth inactive and MRP1 act inactive.
